GLS inhibitor: inhibitors of human glutaminase (GLS); O94925; GLS enzymatic activity, qHTS titration; Potency, µM (top dose mostly 45.5 µM), for inactives: at the highest dose activity change, negative = inhibition, actives largely listed as inhibitors; 410,000 tested, 0.21% active
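Glutamate formation by hKGA was monitored fluorometrically using coupled glutamate oxidase, HRP and Amplex Red. Substrate was added as 1 mM L-glutamine solution; incubation was 30 min at RT after an initial read.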
VDR inh: blocks the human vitamin D receptor. 400,000 tested, 0.93% active. P11473. VDR-SRC2-3 peptide fluorescence polarization, 2 h. Potency, µM, for inactives: max response, negative = inhibition, actives largely listed as inhibitors
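Fluorescence polarization assay measuring small-molecule disruption of VDR binding to the coregulator peptide SRC2-3. Compounds were pin-transferred (23 nl) into the reagent mix and incubated 2 h at room temperature before reading.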
Sfp PPTase inh: blocks B. subtilis Sfp PPTase activity; Q9F4F7; Biochemical Sfp PPTase activity, qHTS; Potency, µM, for inactives: largest response in the series, negative = inhibition, most hits filed as inhibitors; 310,000 tested, 3.5% active;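 also: the enzyme is Sfp with the accession as filed and its product quenches rhodamine fluorescence; 0% = enzyme reaction without inhibitor and -100% = no enzyme wells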
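Sfp 15 nM + cpd, 15 min RT; start w/ rhodamine-CoA 5 uM, BHQ-2-YbbR 12.5 uM (final); 50 mM Hepes pH 7.6, 10 mM MgCl2, 0.01% NP-40, 0.01% BSA; read 525/598 nm at 0 and 30 min.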
TrxR1 substrate: substrates of rat thioredoxin reductase 1; O89049; purified TrxR1 substrate turnover, NADPH consumption readout; Potency, µM (titrated, usually from 114 µM), for inactives: top-dose activity change, negative = substrate turnover; 390,000 tested, 0.01% active; AID 588456; also: nearly all actives have a fitted effect of over 50% in size
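Rat TrxR1, dispensed at 90 nM, was prereduced with 400 uM NADPH (final) for 5 min at ~22 deg C, then incubated with compound 15 min before 400 uM selenite. A first-read NADPH fluorescence drop versus no-compound background flagged substrates.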
TrxR1 inh: blocks rat thioredoxin reductase 1. AID 588453. O89049. recombinant rTrxR1, NADPH fluorescence consumption, selenite substrate. 390,000 tested, 1% active. Potency, µM (titrated, usually from 114 µM), inactives show at the top dose activity change, negative = inhibition, actives largely listed as inhibitors; also: nearly all actives have a fitted effect of over 65% in size
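Rat TrxR1 (90 nM in the dispensed reagent) was pre-reduced with 400 uM NADPH for 5 min at room temperature, then incubated with compound for 15 min. After 400 uM selenite was added, NADPH fluorescence (Ex 340/Em 450 nm) was followed for 8 min.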
KAT2A inh: inhibitors of human GCN5L2 histone acetyltransferase; 390,000 tested, 0.21% active; GCN5L2 HAT assay, ThioGlo1 CoA-SH fluorescence; Potency, µM (highest dose often 58.9 µM), inactives show at the top dose activity change, negative = inhibition, hits mostly inhibitors; Q92830
Target sequence (Q92830 whole entry, looked up): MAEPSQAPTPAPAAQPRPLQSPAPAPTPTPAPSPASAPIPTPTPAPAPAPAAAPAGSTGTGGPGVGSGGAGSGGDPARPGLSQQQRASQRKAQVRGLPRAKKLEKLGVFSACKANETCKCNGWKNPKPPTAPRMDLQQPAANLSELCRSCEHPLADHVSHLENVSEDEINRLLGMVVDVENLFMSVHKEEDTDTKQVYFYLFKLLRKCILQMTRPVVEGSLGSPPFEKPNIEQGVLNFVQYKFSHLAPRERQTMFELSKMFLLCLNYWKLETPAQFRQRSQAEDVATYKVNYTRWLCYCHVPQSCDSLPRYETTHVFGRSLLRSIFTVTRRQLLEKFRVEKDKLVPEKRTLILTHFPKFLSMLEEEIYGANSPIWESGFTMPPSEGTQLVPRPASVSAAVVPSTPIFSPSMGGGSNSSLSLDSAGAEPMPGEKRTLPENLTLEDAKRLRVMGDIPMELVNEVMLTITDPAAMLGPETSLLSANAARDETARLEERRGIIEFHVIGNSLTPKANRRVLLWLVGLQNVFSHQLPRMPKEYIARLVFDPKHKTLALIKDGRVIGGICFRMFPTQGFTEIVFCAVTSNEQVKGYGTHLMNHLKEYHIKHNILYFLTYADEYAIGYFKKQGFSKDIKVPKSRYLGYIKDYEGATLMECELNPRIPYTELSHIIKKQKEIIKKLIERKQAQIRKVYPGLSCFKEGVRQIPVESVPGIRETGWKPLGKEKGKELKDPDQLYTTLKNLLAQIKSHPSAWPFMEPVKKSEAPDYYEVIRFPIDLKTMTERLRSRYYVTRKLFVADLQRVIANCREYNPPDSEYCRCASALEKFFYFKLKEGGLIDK
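GCN5L2 (20 nM) in 50mM HEPES pH 7.5, 0.1mM EDTA, 0.01% Tween-20 preincubated 15 min with compounds at room temperature. Reaction started with H3(1-25) 75uM, acetyl-CoA 70uM, ThioGlo1 50uM; CoA-thiol fluorescence (Ex340/Em540) read at 0 and 20 min.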
The depositor's hits bear a star; u = inconclusive; x = no result shown; ! = repeats disagree; [ ] = remark or other dose. Compounds with a hit are over-represented: about 3.8% of the library has one in this group of screens. Calls follow the shape of the dose curve; as a rule, active = well fitted curve in the direction sought with a large enough effect; inconclusive = small, poorly fitted or top-dose-only effect, or another doubt; inactive = no such curve, though single readings can be large; an effect the other way counts as inactive or inconclusive. Unless noted, % is scaled to controls: 0 for no effect and ±100 for the full control effect; potency is read from the fitted curve at half-maximal effect.

SMILES | GLS inhibitor | VDR inh | Sfp PPTase inh | TrxR1 substrate | TrxR1 inh | KAT2A inh
CN(C)CCCN(C(=O)c1ccc([N+](=O)[O-])o1)c1nc2cc3c(cc2s1)OCO3 | 13% | 7% | -4% | -7% | 50µM* | -10%
CCOc1cc(/C=C(\C#N)C(=O)Nc2cccc(C(=O)O)c2)ccc1OCc1ccccc1Cl | -4% | u | u | 4% | 16% | u
CC(C)(COP(=O)(O)OP(=O)(O)OC[C@H]1O[C@@H](n2cnc3c(N)ncnc32)[C@H](O)[C@@H]1OP(=O)(O)O)C(O)C(=O)NCCC(=O)NCCS (stereo partly drawn) | -11% | 0% | 40µM* | x | x | -5%
Cn1ccnc1SCC(=O)c1c[nH]c2ccccc12 | 0% | 15% | 13% | -3%[57.1 µM] | 1%[57.1 µM] | -1%
COC1=C(Nc2ccc(OC)cc2)C(=O)c2ccccc2C1=O | 2% | u | u | 1% | -16% | 0%
N#Cc1c(-c2cccnc2)c2c([nH]c1=S)CCCC2 | 0% | -24% | 28µM* | -1% | u | -12%
CCc1ccccc1NC(=O)c1cccc(NC(=O)/C=C/c2ccco2)c1 | 0% | -18% | 20µM* | -12% | u | -26%
CCNc1nc2[nH]c(=O)c3c(c2s1)OC(N)=C(C#N)C3c1ccc(C)cc1 (stereo not drawn) | 7% | -3% | 45µM* | 7%[57.1 µM] | 4%[57.1 µM] | -6%
CCCOC(=O)N1CCN(/[N+]([O-])=N/Oc2ccc([N+](=O)[O-])cc2[N+](=O)[O-])CC1 | x | u | -12% | -11% | 11µM* | x
CC1(C(=O)OCC(=O)Nc2ccccc2)CC1(Cl)Cl (stereo not drawn) | -6% | -13% | 12% | 2%[57.1 µM] | 15%[57.1 µM] | 0%
CN(C)Cc1ccccc1-c1cc(-n2ccnc2)ncn1 | x | -27% | 50µM* | x | x | 4%
CC(=O)NS(=O)(=O)c1ccc(NC(=O)CSc2ccc(C)cc2)cc1 | 0% | 11% | 79µM* | 4% | 20% | -3%
COc1ccc(N/C(=C/[N+](=O)[O-])SC)cc1 | 0% | -22% | 11% | 3%[57.1 µM] | 7.1µM* | -5%
Cc1ccc(NC(=O)Nc2cn(CC(C)C)c(=O)c3ccccc23)cc1N(C)C | 5% | 4% | x | -3% | 8% | -8%
COc1ccc(-c2cc(C(=O)N3CCN(c4ncccn4)CC3)c3ccccc3n2)c(OC)c1 | -10% | -15% | -2% | 3% | -19% | -5%
CC1(C)Cc2ccccc2C(=NCCCCCC(=O)O)N1 | x | x | 12% | x | x | -1%
O=C1NN(c2ccccc2)C(=O)C1=Cc1ccccc1 | -18% | x | x | x | x | x
CC(=O)COc1coc(CN2CCN(c3ccc(F)cc3)CC2)cc1=O | 2% | -8% | 10% | 6%[57.1 µM] | 13%[57.1 µM] | -6%
Nc1ccccc1NC1=CC(=O)CC(c2ccco2)C1 (stereo not drawn) | 19% | 4% | 8.9µM* | -13% | -12% | -13%
CC(=O)C1=C(C)NC(SCC(=O)c2ccc(Cl)cc2)=C(C#N)C1CC(C)C (stereo not drawn) | -3% | -13% | 13µM* | -6% | -25% | -14%
Cc1ccc(NC(=O)Cn2c(CCC(=O)O)ccc2-c2cccs2)cc1 | 19% | 1% | 25µM* | 10% | u | -6%
Cc1ccc(Cl)cc1N1CCN(C(=O)Cc2c(C(=O)O)c(C)cn2C)CC1 | 1% | -1% | x | 2%[57.1 µM] | 14%[57.1 µM] | -5%
N#CC1=C(SCc2ccccc2)NC(=O)CC1c1ccco1 (stereo not drawn) | -10% | -26% | 45µM* | 0% | -26% | -6%
O=CN1CCc2scc[n+]2-c2ccccc21 | 8% | u | 32µM* | 5%[57.1 µM] | -22%[57.1 µM] | -3%
O=C(CSc1nc(-c2ccc(Cl)cc2)nc2c1Cc1ccccc1O2)N1CCCCC1 | -11% | -12% | x | -4% | -3% | -8%
SMILES | GLS inhibitor | VDR inh | Sfp PPTase inh | TrxR1 substrate | TrxR1 inh | KAT2A inh
NS(=O)(=O)c1cccc(NC(=O)CSc2ccccn2)c1 | 0% | 14% | u | 3% | 0% | -13%
O=C(/C=C/c1cccs1)NC1CCS(=O)(=O)C1 (stereo not drawn) | 24% | 89µM* | -3% | -1%[57.1 µM] | 18%[57.1 µM] | -2%
CN1CCc2cccc3c2C1Cc1ccc(O)c(O)c1-3 (stereo not drawn) | 58% | 10µM*! | 56µM*! | 14%[57.1 µM] | u | -10%
Cc1sc2nc(CSc3n[nH]c(N)n3)[nH]c(=O)c2c1C | 15% | -9% | 79µM* | -1%[57.1 µM] | 0%[57.1 µM] | 1%
Oc1ccc(-c2n[nH]c(=S)n2-c2ccc3c(c2)OCCO3)c(O)c1 | 8% | -1% | u | -1% | u | -10%
N#CC1=C(N)NC(SCC(=O)c2ccc(Br)cc2)=C(C#N)C12CCCCC2 | 13% | 6% | 5% | -14% | u | -15%
Oc1ccccc1N=Cc1sc2ccccc2c1Cl | 22% | 0% | 56µM* | -9% | -15% | -6%
O=S(=O)(NNc1ccc(Cl)nn1)c1ccc(F)cc1 | u | -11% | 13µM* | 11%[57.1 µM] | 6%[57.1 µM] | 2%
CN(C)c1ccc(-c2cc(Nc3ccc(F)cc3)ncn2)cc1 | x | 45µM* | u | x | x | u
Cc1ccc2c(c1)c1c3n2CCN(C(=O)CN2CCN(C)CC2)C3CCC1 (stereo not drawn) | 24% | 7% | -10% | 18% | 9% | -6%
CCCCN(CCCC)CC(O)Cn1cc(/C=C/C(=O)c2ccccc2)c2ccccc21 (stereo not drawn) | 3% | 12% | x | -10% | -9% | -8%
COC(=O)CC(NC(=O)C1CC1)c1ccc2c(c1)OCO2 (stereo not drawn) | 4% | -7% | 9% | 0% | 11% | -6%
COC(=O)C1(C)CN(S(=O)(=O)c2ccc(C)cc2)c2cc(OC)ccc2C1=O (stereo not drawn) | 6% | -18% | 4% | 30% | 21% | -6%
O=C(CS)Nc1ccccc1 | -11% | x | x | x | x | x
O=C(COC(=O)Cc1c(Cl)cccc1Cl)Nc1ccccc1-c1ccccc1 | 2% | 1% | 1% | 1% | 16% | -10%
CCOC(=O)C1=C(C)c2ccccc2N(C(=O)OC)C1(C)C(=O)OCC (stereo not drawn) | -12% | u | 3.5µM* | -2% | 35µM* | u
Cc1ccc(C(=O)NNC(=S)NC(=O)COc2ccccc2)cc1 | 10% | -7% | 56µM* | 6% | 40µM* | -4%

Screening results (PubChem BioAssay)
